697 NFkB inh: lowers PMA/ionomycin-induced NF-kB signal in 697 B cells; 697 B-cell NF-kB luciferase reporter, 16 h; inhibition, % at 4 µM; 0.33% of 330,000 active; AID 435022; in the data active = inhibition above about 35%
Jurkat NFkB inh: lowers PMA/ionomycin-induced NF-kB signal in Jurkat cells; PMA/ionomycin-induced NF-kB luciferase reporter, luminescence; inhibition, % at 4 µM; 0.53% of 330,000 active; AID 435003; in the data active = inhibition above about 50%
aSyn 5UTR inh: 5' untranslated region of α-synuclein, MLPCN primary screen; alpha-synuclein 5'UTR reporter, inhibitor activity; inhibition, % (tested at 7.5 µM); 0.82% of 300,000 active; AID 1813; in the data active = inhibition above about 60%; inconclusive = no clear call, values can overlap the other calls;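 note: H4 neuroglioblastoma cells stably carrying SNCA 5'UTR luciferase fusion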
TAG inh: triacylglycerol accumulation inhibition. H9c2 cells, Nile Red lipid (TAG) fluorescence; cells loaded with 200 µM oleic acid. 0.66% of 230,000 active. inhibition, % at 12.5 µM;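 active = pattern-corrected inhibition of lipid staining of at least 50% with the nuclear-stain viability signal not falling by more than 50%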
Gli-Sufu block: Gli-Sufu pathway antagonism | 0.74% of 340,000 active | Sufu-KO-LIGHT fibroblasts, Gli luciferase reporter luminescence | AID 588413 | inhibition, % at 5 µM;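 active = inhibition above about 55%, limit read from the data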
Shn3 inh set2: inhibitors of Schnurri-3 3'UTR reporter in osteoblasts. 0.52% of 360,000 active. inhibition, % at 12.5 µM. AID 588674. Clone20 osteoblast Shn3 3'UTR firefly luciferase, 24 h;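 active = mean inhibition of at least 75% with every replicate also reaching 75%; inconclusive = mean inhibition at least 75% but some replicate below; inactive = mean inhibition below 75%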
Hits are given with their value; . = inactive; ? = inconclusive; / = not tested or not shown. An excerpt weighted towards active compounds, which were near 2.3% of everything screened.

SMILES	697 NFkB inh	Jurkat NFkB inh	aSyn 5UTR inh	TAG inh	Gli-Sufu block	Shn3 inh set2
CC1CCCC(NC(=O)c2ccc3c(SCC(=O)O)c4c(nc3c2)CCC4)C1C (stereo not drawn)	.	.	.	.	.	.
Nc1c(S(=O)(=O)c2cccc(Cl)c2)c2nc3ccccc3nc2n1/N=C/c1ccc(O)c(O)c1	.	.	88.8	/	/	/
CSc1nc(N2CCN(Cc3ccc4c(c3)OCO4)CC2)c2ccccc2n1	.	.	.	/	.	86
O=S(=O)(/C=C/C=C/S(=O)(=O)c1ccccc1)c1ccccc1	/	/	/	.	.	98
COc1ccc(OC)c(C(=O)CSc2nc3cccnc3n2C)c1	.	.	.	.	.	.
CN1CCc2c(sc3c2C(=O)NC(c2cn(Cc4ccccc4)c4ccccc24)N3)C1 (stereo not drawn)	.	.	63.7	/	.	.
CN1/C(=C\C(=O)C(F)F)C(C)(C)c2ccccc21	.	.	.	/	.	.
CC(NC(=O)c1cccnc1Sc1ccccc1)c1ccc(S(N)(=O)=O)cc1 (stereo not drawn)	.	.	.	.	.	.
CCCn1c(C)cc(C(=O)CN2C(=O)c3ccccc3S2(=O)=O)c1C	/	/	/	.	/	82.7
COc1ccc(-c2cc(-c3nc4ccccn4c3NCc3ccccc3)ccc2OC)cc1	.	.	/	.	90	97
CCC(=O)Nc1c(C)nn(-c2ccc(C)c(C)c2)c1C	.	.	.	/	.	.
Cc1ccccc1C(=O)Nc1ccccc1	.	.	.	.	.	.
Cc1cc2c(=Cc3ccc(N(C)C)cc3)c3ccccc3n2[n+]1C	/	/	/	.	83.3	.
CC(C)Cn1c(N)c(C(=O)COC(=O)CC23CC4CC(CC(C4)C2)C3)c(=O)n(C)c1=O	.	.	.	.	.	86.8
Cc1cc(NC(=O)c2ccc3c(c2)OCCO3)ccc1NC(=O)c1cc2ccccc2o1	.	.	.	.	.	.
Cc1cc(/C=N/Nc2ncnc(N)c2[N+](=O)[O-])c(C)n1-c1ccccc1	.	.	95.1	.	.	.
Nc1c(C(=O)Nc2nc3ccccc3s2)sc2nc(-c3cccs3)ccc12	.	.	105.7	.	.	.
CCOC(=O)C1CCCN(C(=O)c2sc3nc4n(c(=O)c3c2C)CCC4)C1 (stereo not drawn)	.	.	/	.	.	.
C/C(=N\N1CCN(c2ccccc2)CC1)c1ccc(O)cc1	.	.	.	/	.	.
O=C1NC(=S)S/C1=C\C=C\c1ccc([N+](=O)[O-])o1	/	/	/	51	.	.
CN1/C(=C\C=O)C(C)(C)c2ccccc21	.	.	.	.	.	.
CCOc1ccc(S(=O)(=O)Nc2ccc(C(=O)N3CCCC3)cc2)cc1	.	.	.	.	.	.
C/C(=N\NC(=O)c1ccc(NS(=O)(=O)c2cccs2)cc1)c1ccccn1	.	.	71.5	/	.	/
O=C(Nc1nc(-c2nc3ccccc3s2)cs1)c1ccco1	.	.	.	.	.	.
COc1c(O[C@@H]2O[C@H](CO)[C@@H](O)[C@H](O)[C@H]2O)cc2c(c1OC)-c1ccc(SC)c(=O)cc1C(NC(C)=O)CC2 (stereo partly drawn)	.	.	/	.	.	.
SMILES	697 NFkB inh	Jurkat NFkB inh	aSyn 5UTR inh	TAG inh	Gli-Sufu block	Shn3 inh set2
COc1cc(C(=O)Oc2c(CN3CCOCC3)cc(Cl)c3cccnc23)cc(OC)c1OC	.	.	78	.	.	.
O=C(Nc1cc2nn(-c3ccccc3)nc2cc1Cl)c1ccco1	.	.	.	.	.	.
Oc1c(Br)cc(Br)cc1/C=N/Nc1ccc(Cl)nn1	/	/	96.7	/	90.2	94.6
CC(C)(C)C(=O)Cn1ncc(Br)c(Br)c1=O	/	/	.	.	.	89.4
COc1ccc(-c2sc3cc4c(cc3c2C#CC2(N)CCCCC2)OCO4)cc1	.	.	/	59	.	.
CC1CCN(C(=O)C(=O)Nc2sc3c(c2C(=O)O)CC(C)(C)OC3)CC1	.	.	.	/	.	.
CCOC(=O)c1ccc(N2C(=O)C3CC=C(C)CC3C2=O)cc1 (stereo not drawn)	.	.	.	.	.	.
CC(=O)Nc1ccc(S(=O)(=O)Nc2ccccc2C(=O)NCc2cccnc2)cc1	.	.	.	/	.	.
c1ccc(CNc2c(-c3cccc(SC4CCCCC4)c3)nc3ccccn23)cc1	.	.	/	.	.	90
Oc1c(C(Nc2nc3ccccc3s2)c2ccco2)ccc2cccnc12 (stereo not drawn)	.	.	65.8	/	.	.
Nn1c(-c2ccccc2)nc2ccccc2c1=O	.	.	.	.	.	.
COC(=O)c1ccc(CNC(=O)COC(=O)/C=C/c2ccc(O)c(OC)c2)cc1	.	.	/	.	.	.
CC1=CC2C(C(O)CC3(C)C2CC(C)C32OCOC23COCO3)C2(C)C/C(=C\O)C(=O)C=C12 (stereo not drawn)	/	/	/	.	.	87.5
COc1ccc(CC2=CC(=O)c3ccccc3C2=O)cc1	.	.	.	.	.	89
Cn1c(O)c(N=NC(=S)Nc2ccccc2F)c2cc(S(=O)(=O)N3CCOCC3)ccc21	/	/	95	.	.	.
Cc1cc(C(=O)CCl)c(C)n1CCc1ccc(Cl)cc1	.	.	.	59.0	.	.
CC1CN(c2ccc([N+](=O)[O-])c(NCCOc3ccccc3)c2)CC(C)N1 (stereo not drawn)	.	.	.	/	.	.
O=S(=O)(/C(=C\c1ccc(C(F)(F)F)cc1)c1nc2ccccc2[nH]1)c1ccccc1	/	/	/	.	.	92.8
CSc1nc(SCC(N)=O)c2c3c(sc2n1)CN(C)CC3	.	.	.	.	98.7	.
COc1cc(C(=O)COC(=O)c2cc([N+](=O)[O-])ccc2N2CCOCC2)ccc1OC(F)F	.	.	.	.	.	.
Cc1cc2ccccn2c1C(=O)c1ccc(S(=O)(=O)N(C)C)cc1	.	.	.	.	.	.
CN1C(=O)N(S(=O)(=O)c2ccc(F)c(F)c2F)C(=O)C1(C)C	.	.	.	.	.	.
O=C(Oc1c(CN2CCOCC2)cc(Cl)c2cccnc12)c1cccs1	.	.	108	.	.	.
CC[n+]1c(C)sc2cc(C)ccc21	.	.	.	.	.	.
CCC1(C)Cc2ccccc2-c2nc(NN)[nH]c(=O)c21 (stereo not drawn)	.	.	.	/	.	.
SMILES	697 NFkB inh	Jurkat NFkB inh	aSyn 5UTR inh	TAG inh	Gli-Sufu block	Shn3 inh set2
Oc1ccc(Cl)cc1-c1cc(-c2ccccc2Cl)[nH]n1	.	.	.	.	.	.
C#CCOCCOCCOCCNc1nc(N2CCN(C(=O)[C@H](CCCCN)n3cc([C@@H](N)C(C)CC)nn3)CC2)nc(N2CCN(C(=O)[C@H](CCCCN)n3cc([C@@H](N)CC(C)C)nn3)CC2)n1 (stereo partly drawn)	.	.	.	.	.	.
CC1CC(=O)NN=C1c1ccc(NCCO)c([N+](=O)[O-])c1 (stereo not drawn)	.	.	76	/	.	.
CCOC(=O)c1c2c(n(Cc3ccccc3)c1C)C(=O)C(=O)c1ccccc1-2	/	/	/	.	.	88.5
CCCN(CC(=O)Nc1ccccc1OC)C(=O)c1ccc(S(=O)(=O)Nc2ccccc2OC)cc1	/	/	/	.	.	.
COc1ccccc1-c1cc(C(F)(F)F)nc(S(=O)(=O)CCCC(=O)NCc2ccc(F)cc2)n1	.	.	.	.	.	88.1
CN(C)CCNC(=O)Cc1ncc(C(F)(F)F)cc1Cl	.	.	.	.	.	.

Screens deposited in PubChem by several laboratories.
